Results taken from PubChem BioAssay AID1778 (Sanford-Burnham Center for Chemical Genomics, 2009).
About 260 (0.09%) of roughly 290,000 compounds were called active. Shown is part of a subset that was picked to be rich in actives. Measured potencies and affinities stand elsewhere. A number with no mark means an inactive call. Rule as the data show it: active = inhibition above about 50%; inactive = the rest.

Biological target: Kappa-type opioid receptor (Homo sapiens) (UniProt P41145)
Test: KOR antagonists, beta-arrestin recruitment, cell-based, luminescence, uHTS (AID 1778)
Conditions: antagonist mode, hits give high values; at 10 µM unless noted

Kappa-type opioid receptor (Homo sapiens), sequence (P41145 whole entry, looked up): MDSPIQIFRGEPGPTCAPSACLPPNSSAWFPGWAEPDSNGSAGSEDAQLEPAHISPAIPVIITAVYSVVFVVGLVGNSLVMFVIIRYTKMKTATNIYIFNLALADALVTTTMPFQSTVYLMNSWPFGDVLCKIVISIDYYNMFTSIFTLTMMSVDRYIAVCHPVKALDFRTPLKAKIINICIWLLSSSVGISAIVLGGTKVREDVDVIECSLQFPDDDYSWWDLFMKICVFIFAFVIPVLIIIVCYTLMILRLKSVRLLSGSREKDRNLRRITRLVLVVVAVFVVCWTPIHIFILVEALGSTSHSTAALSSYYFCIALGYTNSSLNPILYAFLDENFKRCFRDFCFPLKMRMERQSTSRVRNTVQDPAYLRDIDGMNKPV

Q: How did the inhibition turn out when `O=C(c1ccc(CS(=O)(=O)c2ccc(Br)cc2)o1)N1CCN(c2ccc(F)cc2)CC1` was run?
A: 3.6%

Q: `CC(NC(=O)c1cc2cc([N+](=O)[O-])ccc2oc1=O)C1CCCO1` (configuration not stated) was tested. Which inhibition did it give?
A: -4.3% [at 20 µM]

Q: With `NC(=S)Nc1ncc(C(F)(F)F)cc1Cl` as the compound, how does the inhibition read?
A: -71.5% [at 20 µM]

Q: With `C=CCN1C(=O)C(CC(=O)O)SC1=Nc1ccc(C(=O)O)cc1` (configuration not stated) as the compound, how does the inhibition read?
A: 5.3%

Q: Which inhibition does the source give for `CN(C)S(=O)(=O)c1ccc(C(=O)Nc2nnc(-c3cccs3)o2)cc1` here?
A: -13%

Q: Which inhibition does the source give for `O=C(NC(NC(=S)Nc1cccc(C(=O)O)c1)C(Cl)(Cl)Cl)OCc1ccccc1` (configuration not stated) here?
A: 3.3%

Q: Which inhibition does the source give for `Cc1c(C(=O)O)[nH]c2c1C(=O)CC(c1ccccc1)C2` (configuration not stated) here?
A: -26.9%

Q: How did the inhibition turn out when `Cc1ccccc1Cn1c(=O)n(-c2ccccc2)c(=O)c2ccc(C(=O)NCc3ccco3)cc21` was run?
A: 20.6%

Q: How did the inhibition turn out when `CCCCN1C(=O)C2(OCCCO2)c2cccc(C)c21` was run?
A: -40.4% [at 20 µM]

Q: With `COCCN=c1scc(-c2ccccc2)n1/N=C/c1c[nH]c2ccccc12` as the compound, how does the inhibition read?
A: 38.5%

Q: For `Cc1cc2nnc(SCC(=O)Nc3cc(S(=O)(=O)N4CCOCC4)ccc3Cl)n2c2ccccc12`, which inhibition is on record?
A: -21.8%

Q: `CCOC(=O)c1cc2c(ccc3ccccc32)oc1=O` was tested. Which inhibition did it give?
A: -26.8% [at 20 µM]

Q: How did the inhibition turn out when `O=C(NC(=S)N1CCN(c2ccc(C(F)(F)F)cc2[N+](=O)[O-])CC1)c1cccs1` was run?
A: 6.2%

Q: How did the inhibition turn out when `CC(=O)c1sc(-c2ccccc2)cc1N` was run?
A: 4.5%

Q: Which inhibition does the source give for `CCOC(=O)C(CSCC(=O)c1ccc(Br)cc1)NC(=O)OC(C)(C)C` (configuration not stated) here?
A: 3.7%

Q: For `Oc1ccc(N=Nc2ccccc2C(F)(F)F)c2cccnc12`, which inhibition is on record?
A: 29.5%

Q: Which inhibition does the source give for `CCN1C(=O)c2ccccc2S(=O)(=O)c2ccc(C(=O)N3CCOCC3)cc21` here?
A: 16.4%

Q: How did the inhibition turn out when `Cc1cc(NCc2ccccn2)n2c(nc3ccccc32)c1C#N` was run?
A: 18.9% [at 20 µM]

Q: For `CC1(C)CC(=O)CC(=Nc2ccc3[nH]c(=O)[nH]c3c2)C1`, which inhibition is on record?
A: 17.9%

Q: For `COc1ccccc1N1CCN(Cc2cc3c(cc2Br)OCCO3)CC1`, which inhibition is on record?
A: -44.1%

Q: `C=CCn1c(O)c(N=NC(=S)Nc2ccc(OC)cc2)c2ccccc21` was tested. Which inhibition did it give?
A: 44.9%

Q: Which inhibition does the source give for `O=C(C#Cc1ccccc1)c1cccc([N+](=O)[O-])c1` here?
A: -9.6%

Q: With `CCOC(=O)C(C(C)C)C(N)Cc1ccc(F)cc1` (configuration not stated) as the compound, how does the inhibition read?
A: -13.5%

Q: Which inhibition does the source give for `CCc1nnc(NC(=O)c2ccc3ccccc3n2)s1` here?
A: 0.1%

Q: With `CCOc1ccc(C(=O)Nc2ccc3c(c2)OCCO3)cc1` as the compound, how does the inhibition read?
A: -31.1%

Q: How did the inhibition turn out when `CCCCN(CCCNC(=O)C1CCN(S(=O)(=O)CC)CC1)c1ccccc1` was run?
A: 23.2%

Q: How did the inhibition turn out when `O=C(Nc1cccnc1)c1ccccc1Cl` was run?
A: 21.5% [at 20 µM]

Q: With `COc1cc(/C=C/c2ccc3cccc(O)c3n2)cc(OC)c1OC` as the compound, how does the inhibition read?
A: -5.8%

Q: For `CCN(CC)CCn1c2ccccc2c2cnc(N=CN(C)C)c(C#N)c21`, which inhibition is on record?
A: -24.3%

Q: `COc1ccc(N2CCN(CCCNC(=O)C(=O)c3c(C)[nH]c4ccccc34)CC2)cc1` was tested. Which inhibition did it give?
A: 15.4%

Q: With `CCc1nn(CC(=O)NCCCN(C)Cc2ccccc2)c(=O)c2cc3sc(C)cc3n12` as the compound, how does the inhibition read?
A: 1.9%

Q: Which inhibition does the source give for `Cc1cccc(N2CCN(S(=O)(=O)c3cccc4nonc34)CC2)c1C` here?
A: 3%

Q: With `C#CCOCCOCCOCCNc1nc(N2CCN(C(=O)[C@H](Cc3ccc(O)cc3)n3cc([C@@H](N)CC(C)C)nn3)CC2)nc(N2CCN(C(=O)[C@H](Cc3cc4ccccc4[nH]3)n3cc([C@@H](N)CC(C)C)nn3)CC2)n1` as the compound, how does the inhibition read?
A: 10.8%

Q: For `COc1cc(NC(=O)CN2C(=O)CN(C)C2=O)c(C)cc1[N+](=O)[O-]`, which inhibition is on record?
A: -7.1%

Q: `CCCC(=O)OCCNc1cc(SCc2ccco2)c2nonc2c1[N+](=O)[O-]` was tested. Which inhibition did it give?
A: 9.3%

Q: Which inhibition does the source give for `Cc1sc2nc(C3CC3)nc(N3CCN(C(=O)c4ccccc4F)CC3)c2c1C` here?
A: 4.1%

Q: With `O=C(Nc1ccc(Oc2ccccc2)cc1)c1cnc2n(c1=O)CCS2` as the compound, how does the inhibition read?
A: 0.1%

Q: For `O=C(Nc1nccs1)c1sc2ccccc2c1Cl`, which inhibition is on record?
A: -49.2%

Q: `Cc1nc(Cl)c(Cl)n1CCOc1ccccc1` was tested. Which inhibition did it give?
A: -4.6%

Q: Which inhibition does the source give for `Cc1ccccc1CN(C)C(=O)CNC(=O)c1ccc2ccccc2c1` here?
A: -14.6%

Q: Which inhibition does the source give for `O=C(COc1ccccc1)N1CCN=C1SCc1ccc(F)cc1` here?
A: 2.9%

Q: How did the inhibition turn out when `O=C(O)CC1(CC(=O)Nc2ccc(C(F)(F)F)cc2)CCCC1` was run?
A: -5.5%

Q: `COc1ccccc1-c1ccc(Nc2cccc(C(F)(F)F)c2)nn1` was tested. Which inhibition did it give?
A: -2.2%

Q: `CCOC(=O)C(C(=O)OCC)c1cc(Br)c2noc3c2c1C(=O)c1ccccc1-3` was tested. Which inhibition did it give?
A: 68.5% (active)

Q: For `COc1cccc(NC(=O)CSc2nc3ccccc3n2C)c1`, which inhibition is on record?
A: 2.2%

Q: `CCO/C(=C/c1sc2ccc(OC)cc2[n+]1CCCS(=O)(=O)[O-])CC` was tested. Which inhibition did it give?
A: 2.7%

Q: For `CCc1ccc(CN2CCC(C(=O)Nc3cccc(-c4nnc(C)s4)c3)CC2)o1`, which inhibition is on record?
A: -24.6%

Q: How did the inhibition turn out when `COc1ccc(CNC(=S)NCc2ccc(Cl)cc2)cc1OC` was run?
A: -4.7%

Q: How did the inhibition turn out when `CCCn1c2ccccc2c2cnn(CC(=O)NCCN(C)C)c(=O)c21` was run?
A: -19%

Q: For `CC(=O)Nc1ccc(NC(=O)c2nc(S(=O)(=O)Cc3ccccc3)ncc2Cl)cc1`, which inhibition is on record?
A: 23.7%

Q: How did the inhibition turn out when `O=C(Oc1c(Cl)cc(Cl)c2cccnc12)c1cccc([N+](=O)[O-])c1` was run?
A: 99.6% (active)

Q: Which inhibition does the source give for `O=C(NC1CC2CCCC(C1)N2Cc1ccccc1)c1cccc(Cl)c1` (configuration not stated) here?
A: 13.7% [at 20 µM]

Q: Which inhibition does the source give for `COc1ccc(S(=O)(=O)N2CCN(C(=O)COc3ccc(C)c(C)c3)CC2)cc1OC` here?
A: -25.1%

Q: With `CCN(CC)CCCNC(=O)c1cc(Sc2nnc(C)s2)nc2ccccc12` as the compound, how does the inhibition read?
A: -6.1%

Q: With `COc1ccc(N2C(=S)NC3N2C(=S)NC3(C)c2ccccc2)cc1` (configuration not stated) as the compound, how does the inhibition read?
A: -26.3%

Q: With `CN(CC(=O)NCCc1ccccc1)S(=O)(=O)c1cccc2nsnc12` as the compound, how does the inhibition read?
A: -1.3%

Q: With `COc1ccc(CS(=O)(=O)/C(Cl)=C(/Cl)C(=O)Nc2ccc(OC)nc2)cc1` as the compound, how does the inhibition read?
A: 40.1%
